Test results published in PubChem BioAssay (NCI).
About 83,000 compounds went through this panel and 20% of them were active in at least one assay; those are over-represented in the sample as a whole.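 Cell lines were cultured in 96-well plates, exposed to a single compound concentration, and assessed for percent growth 48 hours later.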 A number with no mark means an inactive call. Active and inactive are the calls of the source. Rule for the calls: active = growth percent below 10; inactive = the rest.

How the values were obtained:
Test in all cases: NCI-60 one-dose screen, 48 h (100 = growth as untreated, 0 = no growth, -100 = all killed)
[1] = system: SR leukemia; settings: 10 µM unless noted
[2] = system: RPMI-8226 leukemia; settings: 10 µM unless noted
[3] = system: OVCAR-5 ovarian; settings: 10 µM unless noted
[4] = system: OVCAR-4 ovarian; settings: 10 µM
[5] = system: SK-OV-3 ovarian; settings: 10 µM unless noted
[6] = system: IGROV1 ovarian; settings: 10 µM unless noted
[7] = system: OVCAR-3 ovarian; settings: 10 µM unless noted
[8] = system: NCI/ADR-RES ovarian; settings: 10 µM unless noted
[9] = system: T-47D breast; settings: 10 µM unless noted
[10] = system: MDA-MB-435 melanoma; settings: 10 µM unless noted
[11] = system: SW-620 colon; settings: 10 µM unless noted
[12] = system: MCF7 breast; settings: 10 µM unless noted
[13] = system: HCT-116 colon; settings: 10 µM unless noted
[14] = system: HCC-2998 colon; settings: 10 µM unless noted
[15] = system: KM12 colon; settings: 10 µM unless noted
[16] = system: HS 578T breast; settings: 10 µM unless noted
[17] = system: BT-549 breast; settings: 10 µM unless noted

`O=C1COCCN1c1ccc(NCc2cn(Cc3cccc4ccccc34)c3ccccc23)cc1` showed a growth [1] of 74.5%, a growth [2] of 82.1% and a growth [3] of 41.7%. The growth [4] was 69.8%, the growth [5] was 62% and the growth [6] was 27.2%. For the same compound, the growth [7] was 87.9%, the growth [8] was 78.2% and the growth [9] was 43.1%. It also gave a growth [10] of 98%, a growth [11] of 83% and a growth [12] of 63.4%. For the same compound, the growth [13] was 39.3%, the growth [14] was 103% and the growth [15] was 96.5%.
Work on `COc1ccc(C(C(=O)O)c2ccc(OC)cc2)cc1` yielded a growth [1] of 106%, a growth [2] of 111% and a growth [3] of 108%. It also gave a growth [4] of 103%, a growth [5] of 116% and a growth [6] of 118%. The growth [7] was 101%, the growth [16] was 129% and the growth [8] was 117%. It also gave a growth [9] of 118%, a growth [10] of 115% and a growth [11] of 107%. It also gave a growth [12] of 101%, a growth [13] of 108% and a growth [14] of 116%. For the same compound, the growth [15] was 111%.
Work on `CCCSc1nc(N)nc2nc[nH]c12` yielded a growth [1] of 107%, a growth [2] of 101% and a growth [3] of 108%. It also gave a growth [4] of 114%, a growth [6] of 80.8% and a growth [7] of 103%. The growth [16] was 135%, the growth [8] was 108% and the growth [9] was 97.6%. The growth [17] was 156%, the growth [10] was 117% and the growth [11] was 113%. It also gave a growth [12] of 104%, a growth [13] of 95.3% and a growth [14] of 115%. It also gave a growth [15] of 114%.
With `CCCOc1ccc(-c2nc(-c3ccc(N)cc3)cs2)cc1` the growth [1] was 73.9%, the growth [2] was 96.6% and the growth [3] was 108%. For the same compound, the growth [4] was 100%, the growth [5] was 105% and the growth [6] was 94.8%. The growth [7] was 145%, the growth [16] was 130% and the growth [8] was 97.9%. It also gave a growth [9] of 84.9%, a growth [10] of 107% and a growth [11] of 113%. For the same compound, the growth [12] was 86%, the growth [13] was 95.5% and the growth [14] was 114%. It also gave a growth [15] of 115%.
Work on `Cc1ccc(-n2nc3n(/c2=N\C(=O)NS(=O)(=O)c2ccc(C)cc2)CCN3C2=NCCN2)cc1` yielded a growth [1] of 135%, a growth [2] of 106% and a growth [3] of 95.4%. For the same compound, the growth [5] was 99.1%, the growth [6] was 104% and the growth [7] was 109%. For the same compound, the growth [8] was 105%, the growth [9] was 78.3% and the growth [17] was 84.4%. It also gave a growth [10] of 97.3%, a growth [11] of 104% and a growth [12] of 94.6%. The growth [13] was 87.3%, the growth [14] was 97.3% and the growth [15] was 105%.
For `COc1cc(/C=C/C(=O)/C=C/c2ccc(-n3ccnc3)cc2)ccc1O`, the growth [1] was 25.1%, the growth [2] was -5.38% (active) and the growth [3] was 100%. For the same compound, the growth [5] was 91.5%, the growth [6] was -28.4% (active) and the growth [7] was 34.4%. The growth [16] was 86%, the growth [8] was 99% and the growth [9] was 58%. The growth [17] was 102%, the growth [10] was -9.19% (active) and the growth [11] was 8.7% (active). For the same compound, the growth [12] was 6.22% (active), the growth [13] was 97.5% and the growth [14] was 42.7%. For the same compound, the growth [15] was -42.4% (active).
`Nc1cccc2c1C(=O)c1cccc(NC(=O)c3ccccc3)c1C2=O` showed a growth [1] of 15.1%, a growth [2] of 15.2% and a growth [3] of 57.6%. For the same compound, the growth [4] was 53%, the growth [5] was 20.4% and the growth [7] was -41.1% (active). The growth [8] was -31.1% (active), the growth [9] was 45.6% and the growth [17] was 24.9%. The growth [10] was -56.4% (active), the growth [11] was 7.88% (active) and the growth [12] was 13.7%. The growth [13] was 19.9%, the growth [14] was -10.5% (active) and the growth [15] was 32.5%.
Work on `Cn1c(=O)c(C#N)c(-c2ccco2)n2c(S(=O)(=O)Cc3ccccc3)nnc12` yielded a growth [1] of 65.3%, a growth [2] of 80.4% and a growth [3] of 99.3%. The growth [4] was 81.9%, the growth [5] was 111% and the growth [7] was 103%. For the same compound, the growth [16] was 124%, the growth [8] was 90.4% and the growth [9] was 90.6%. It also gave a growth [17] of 73.7%, a growth [10] of 83% and a growth [11] of 99.5%. For the same compound, the growth [12] was 74.9%, the growth [13] was 75.8% and the growth [14] was 102%. It also gave a growth [15] of 93.7%.
